Calls of active or inactive are those of the source.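 The calls were made as follows: active = inhibition at or above 50% relative to wild type and mutant plate controls; inactive = inhibition below 50%.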

This assay in a line: loss of swimming-algae plug formation – whole organism, Chlamydomonas reinhardtii, WT vs cilia-less mutant, absorbance, 96-well, primary screen (AID 463189).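 Also: 0% = wild type cc124 cells in DMSO and 100% = ciliumless bld1 mutant cells.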 Conditions: Chlamydomonas reinhardtii gravitaxis, OD600 absorbance, 2 days; at 10 µM; hits give high values.
As for `CC(C)(Sc1ccc(CCN(CCCCC2CCCCC2)C(=O)NC2CCCCC2)cc1)C(=O)O`, the inhibition is -0.647% (inactive).

On to `CCCc1c(OCCCOc2ccc(OCC(=O)O)cc2)ccc(C(C)=O)c1O`, for which the inhibition is 0.316% (inactive).

As for `CN[C@H](CC(=O)O)C(=O)O`, the inhibition is 6.26% (inactive).

Turning to `N=C(N)SCCc1cnc[nH]1`, the inhibition is 2% (inactive).

As to `O=c1c(O)c(-c2ccc(O)c(O)c2)oc2cc(O)cc(O)c12`, the inhibition is 2.39% (inactive).

`CC(C)[C@@H]1NC(=O)[C@H](CCCCN)NC(=O)[C@@H](Cc2c[nH]c3ccccc23)NC(=O)[C@H](Cc2ccc(O)cc2)NC(=O)[C@H](C)N(C)C(=O)[C@H](Cc2ccccc2)NC1=O`: the inhibition is 6.6% (inactive).

Turning to `Nc1c2c(nc3ccccc13)CCCC2`, the inhibition is -5.5% (inactive).

Consider `NCCSSCCN`, for which the inhibition was 6.01% (inactive).

In the case of `NCCCCCCCCCCN`, the inhibition is 2.72% (inactive).

As to `C[C@@H](NC(=O)/C(C#N)=C/c1ccc(O)c(O)c1)c1ccccc1`, the inhibition was 4.46% (inactive).

Regarding `CN(C)CCC(c1ccccc1)c1ccccn1` (stereo not given), the inhibition is 7.99% (inactive).

With `CC(C)(CO)Cc1cc(C(C)(C)C)c(O)c(C(C)(C)C)c1`, the inhibition was -2.65% (inactive).

Regarding `COc1cc2nc(N3CC=[N+](C(=O)c4ccco4)CC3)nc(N)c2cc1OC`, the inhibition was 6.38% (inactive).

With `COC(=O)[C@H]1[C@H]2C[C@H]3c4[nH]c5ccccc5c4CCN3C[C@H]2CC[C@@H]1O`, the inhibition was 6.15% (inactive).

Consider `O=C(O)/C=C/c1cnc[nH]1`, for which the inhibition was 1.11% (inactive).

Regarding `OC(CN1CCC(Cc2ccc(F)cc2)CC1)c1ccc(Cl)cc1` (stereo not given), the inhibition was -0.098% (inactive).

`COc1ccc2c(c1)CCC1C2CC[C@@]2(C)C1CC[C@@H]2NCCCCCCN1C(=O)C=CC1=O` (stereo not given in full): the inhibition is 1.37% (inactive).

As for `CCC(CO)Nc1nc(NCc2ccccc2)c2ncn(C(C)C)c2n1` (stereo not given), the inhibition is -6.72% (inactive).

In the case of `N[C@@H](CC(=O)O)C(=O)O`, the inhibition is 4.32% (inactive).

As to `Cc1cc(N)c2ccccc2[n+]1CCCCCCCCCC[n+]1c(C)cc(N)c2ccccc21`, the inhibition is 147% (active).

On to `CCCCCCCCCCCCCCCCCCOC[C@H](COP(=O)([O-])OCC[N+](C)(C)C)OC`, for which the inhibition is -2.43% (inactive).

With `O=c1cc(-c2ccccc2)[nH]c2nc(Cl)ccc12`, the inhibition was 6.49% (inactive).

On to `O=c1ccn([C@@H]2O[C@H](COP(=O)(O)OP(=O)(O)O)[C@@H](O)[C@H]2O)c(=O)[nH]1`, for which the inhibition was 13.9% (inactive).

Regarding `CCN1CCC[C@H]1CNC(=O)c1c(O)c(Cl)cc(Cl)c1OC`, the inhibition was 0.286% (inactive).

As for `CCOC(=O)c1cnc2c(cnn2CC)c1NN=C(C)C`, the inhibition is 7.54% (inactive).

As to `CCN(CC)CCOC(=O)c1ccc(N)cc1`, the inhibition was -0.871% (inactive).

Consider `COc1cc(=O)n(C)c2c(OCC(O)C(C)(C)O)cccc12` (stereo not given), for which the inhibition is -8.37% (inactive).

Turning to `CCCCCC(O)c1cccc(OCc2ccc3ccccc3n2)c1` (stereo not given), the inhibition is 3.99% (inactive).

As to `C[C@H](Cc1ccccc1)Nc1ncnc2c1ncn2[C@@H]1O[C@H](CO)[C@H](O)C1O` (stereo not given in full), the inhibition was 0.221% (inactive).

Consider `COc1[nH]c2ccc(F)cc2c1C(=O)OCC1CCN(CCNS(C)(=O)=O)CC1`, for which the inhibition is -12.7% (inactive).

Consider `Cc1ccc(C(=O)Nc2ccc(S(=O)(=O)O)c3cc(S(=O)(=O)O)cc(S(=O)(=O)O)c23)cc1NC(=O)c1cccc(NC(=O)Nc2cccc(C(=O)Nc3cc(C(=O)Nc4ccc(S(=O)(=O)O)c5cc(S(=O)(=O)O)cc(S(=O)(=O)O)c45)ccc3C)c2)c1`, for which the inhibition is -3.04% (inactive).

Consider `COc1cccc(-c2cc(=O)c3ccccc3o2)c1N`, for which the inhibition is 0.351% (inactive).

Turning to `COc1cc(-c2ccc(=O)[nH]n2)ccc1OC(F)F`, the inhibition was 8.84% (inactive).

As to `COc1ccccc1N1CCN(CCN2C(=O)CC3(CCCC3)CC2=O)CC1`, the inhibition is -4.14% (inactive).

On to `Nc1ccc(N2C(=O)c3ccccc3C2=O)c(Cl)c1`, for which the inhibition is -0.463% (inactive).

`CN(C)CCCO[C@@H]1[C@H]2OC(C)(C)O[C@H]2O[C@@H]1C(O)CO` (stereo not given in full): the inhibition was 0.355% (inactive).

With `Brc1ccc([C@H]2CN3CCSC3=N2)cc1`, the inhibition was 123% (active).

Consider `CC1=C(CC(=O)O)c2cc(F)ccc2/C1=C\c1ccc(S(C)(=O)=O)cc1`, for which the inhibition was 2.22% (inactive).

In the case of `NCCCCCC(=O)O`, the inhibition is 3.27% (inactive).

On to `NC(C(=O)N[C@@H]1C(=O)N2C(C(=O)O)=C(Cl)CS[C@H]12)c1ccccc1` (stereo not given in full), for which the inhibition is 7.28% (inactive).

A word on the inhibition: it is the relative decrease from the control value, in per cent.

The values above are taken from PubChem BioAssay.
